Data taken from article PMC7862700, “An all-to-all approach to the identification of sequence-specific readers for epigenetic DNA modifications on cytosine”.

Key:
Experiment in all cases: DAPPL (digital affinity profiling via proximity ligation, sequencing); 10 mM Tris-HCl pH 7.5, 50 mM NaCl, 1 mM DTT, 4% glycerol, room temperature, 30 min; GST-TFs on glutathione beads, 16-mer random dsDNA library, 0.1% formaldehyde crosslink after washing; high values mean tight binding
Details in all cases: protein: recombinant; tags: N-terminal GST; dsDNA, one strand shown
FLI1 = molecular target: T1, FLI1 (Homo sapiens, UniProt Q01543 1-452)
T1 sequence: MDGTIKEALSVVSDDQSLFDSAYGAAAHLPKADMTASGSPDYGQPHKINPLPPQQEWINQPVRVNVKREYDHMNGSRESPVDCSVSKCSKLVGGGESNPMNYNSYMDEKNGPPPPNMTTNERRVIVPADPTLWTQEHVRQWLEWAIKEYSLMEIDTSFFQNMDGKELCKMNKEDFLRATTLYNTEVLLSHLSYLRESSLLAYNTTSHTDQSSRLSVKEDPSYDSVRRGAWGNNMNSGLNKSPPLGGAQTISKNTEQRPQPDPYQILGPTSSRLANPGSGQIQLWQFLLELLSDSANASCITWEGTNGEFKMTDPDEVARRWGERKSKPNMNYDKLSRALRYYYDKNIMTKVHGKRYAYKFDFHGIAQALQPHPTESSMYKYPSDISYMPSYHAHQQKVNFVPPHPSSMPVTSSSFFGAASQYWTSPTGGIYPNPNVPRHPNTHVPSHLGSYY
Summary of the method: (§1)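 Human transcription factors carrying a GST fusion were produced in yeast, bound to glutathione beads, tagged with DNA barcodes and pooled together with a tag-only sample. Each pool was held with 200 nmole of a random double-stranded 16-mer DNA library in Tris/NaCl/DTT/glycerol buffer for 30 min at room temperature, then washed, crosslinked in 0.1% formaldehyde, proximity-ligated with BsaI/T4 ligase (1 h, 37 °C), PCR-amplified and sequenced on an Illumina NextSeq500. Binding signal is the read frequency of each hexamer for a given factor divided by its frequency in the tag-only sample.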

ELK1 = molecular target: T2, ELK1 (Homo sapiens, UniProt P19419 1-428)
T2 sequence: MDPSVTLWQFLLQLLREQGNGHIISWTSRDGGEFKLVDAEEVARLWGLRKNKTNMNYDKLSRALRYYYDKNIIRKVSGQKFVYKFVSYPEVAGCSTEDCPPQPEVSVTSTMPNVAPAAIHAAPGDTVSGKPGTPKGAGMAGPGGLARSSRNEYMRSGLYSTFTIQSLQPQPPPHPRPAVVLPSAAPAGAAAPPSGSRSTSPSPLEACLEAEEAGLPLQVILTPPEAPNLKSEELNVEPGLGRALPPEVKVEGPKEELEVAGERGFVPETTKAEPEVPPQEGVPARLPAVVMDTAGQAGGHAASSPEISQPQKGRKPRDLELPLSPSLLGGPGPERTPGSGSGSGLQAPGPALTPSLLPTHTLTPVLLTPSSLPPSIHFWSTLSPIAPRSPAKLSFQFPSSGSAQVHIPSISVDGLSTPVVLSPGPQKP
Summary of the method: as §1

GABPA = molecular target: T3, GABPA (Homo sapiens, UniProt Q06546 1-454)
T3 sequence: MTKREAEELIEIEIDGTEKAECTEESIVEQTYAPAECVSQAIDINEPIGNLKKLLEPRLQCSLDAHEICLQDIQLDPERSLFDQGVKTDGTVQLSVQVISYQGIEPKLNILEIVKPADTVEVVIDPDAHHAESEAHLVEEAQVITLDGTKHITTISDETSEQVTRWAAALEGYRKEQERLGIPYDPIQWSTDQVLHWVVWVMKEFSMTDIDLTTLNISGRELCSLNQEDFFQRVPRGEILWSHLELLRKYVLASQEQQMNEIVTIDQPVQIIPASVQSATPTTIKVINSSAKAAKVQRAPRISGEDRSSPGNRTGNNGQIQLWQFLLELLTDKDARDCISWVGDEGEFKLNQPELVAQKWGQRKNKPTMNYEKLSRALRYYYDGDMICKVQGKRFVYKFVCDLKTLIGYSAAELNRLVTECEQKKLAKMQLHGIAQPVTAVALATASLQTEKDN
Summary of the method: as §1

ERG = molecular target: T4, ERG (Homo sapiens, UniProt P11308 1-479)
T4 sequence: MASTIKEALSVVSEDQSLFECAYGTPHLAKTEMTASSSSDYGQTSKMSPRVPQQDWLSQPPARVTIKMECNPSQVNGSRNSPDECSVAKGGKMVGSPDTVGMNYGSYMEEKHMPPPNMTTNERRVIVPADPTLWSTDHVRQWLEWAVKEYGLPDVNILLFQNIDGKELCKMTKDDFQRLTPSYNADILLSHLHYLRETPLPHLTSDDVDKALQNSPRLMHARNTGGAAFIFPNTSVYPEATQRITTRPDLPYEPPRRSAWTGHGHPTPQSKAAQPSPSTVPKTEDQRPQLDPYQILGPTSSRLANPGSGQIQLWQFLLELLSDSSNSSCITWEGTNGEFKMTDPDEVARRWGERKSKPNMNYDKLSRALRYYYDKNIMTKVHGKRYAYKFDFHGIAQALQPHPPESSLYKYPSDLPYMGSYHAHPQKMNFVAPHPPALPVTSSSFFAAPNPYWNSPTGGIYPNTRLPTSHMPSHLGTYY
Summary of the method: as §1

ELF1 = ELF1 (Homo sapiens, UniProt P32519 1-619)
Sequence of ELF1 (P32519 whole entry): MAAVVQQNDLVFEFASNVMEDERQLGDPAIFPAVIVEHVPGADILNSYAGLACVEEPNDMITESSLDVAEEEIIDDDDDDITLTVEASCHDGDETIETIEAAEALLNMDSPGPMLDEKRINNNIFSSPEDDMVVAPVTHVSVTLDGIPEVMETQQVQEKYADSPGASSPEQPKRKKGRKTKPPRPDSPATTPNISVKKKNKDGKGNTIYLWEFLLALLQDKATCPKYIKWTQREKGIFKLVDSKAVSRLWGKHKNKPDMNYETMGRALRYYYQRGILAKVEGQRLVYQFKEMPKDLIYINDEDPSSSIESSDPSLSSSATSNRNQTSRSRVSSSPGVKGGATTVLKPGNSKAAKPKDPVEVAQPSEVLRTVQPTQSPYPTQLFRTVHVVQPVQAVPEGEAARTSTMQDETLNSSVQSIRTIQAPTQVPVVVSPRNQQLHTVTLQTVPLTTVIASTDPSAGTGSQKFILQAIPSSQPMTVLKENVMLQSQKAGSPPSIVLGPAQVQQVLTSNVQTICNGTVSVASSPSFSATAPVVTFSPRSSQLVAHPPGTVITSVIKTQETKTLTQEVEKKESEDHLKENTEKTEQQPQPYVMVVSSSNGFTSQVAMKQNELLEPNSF
Summary of the method: as §1

EHF = molecular target: T5, EHF (Homo sapiens, UniProt Q9NZC4 1-300)
T5 sequence: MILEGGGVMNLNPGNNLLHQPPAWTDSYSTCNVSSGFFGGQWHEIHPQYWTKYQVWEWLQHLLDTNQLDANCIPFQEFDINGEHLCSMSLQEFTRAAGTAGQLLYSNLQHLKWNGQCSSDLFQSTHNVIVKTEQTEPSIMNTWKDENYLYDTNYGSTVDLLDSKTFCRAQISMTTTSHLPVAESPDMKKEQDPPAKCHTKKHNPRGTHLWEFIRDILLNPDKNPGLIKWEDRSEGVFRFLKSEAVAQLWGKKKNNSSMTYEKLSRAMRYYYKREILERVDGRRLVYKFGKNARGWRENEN
Summary of the method: as §1

SPI1 = SPI1 (Homo sapiens, UniProt P17947 1-270)
Summary of the method: as §1

SPIB = SPIB (Homo sapiens, UniProt Q01892 1-262)
Sequence of SPIB (Q01892 whole entry): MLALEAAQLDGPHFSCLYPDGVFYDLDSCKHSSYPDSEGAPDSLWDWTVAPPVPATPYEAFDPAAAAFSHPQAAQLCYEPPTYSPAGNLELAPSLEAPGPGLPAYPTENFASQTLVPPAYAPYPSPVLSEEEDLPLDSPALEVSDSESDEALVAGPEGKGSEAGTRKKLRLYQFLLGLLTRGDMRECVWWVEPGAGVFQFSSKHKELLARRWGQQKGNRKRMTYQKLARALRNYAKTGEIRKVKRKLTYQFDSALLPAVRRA
Summary of the method: as §1

ELK3 = molecular target: T6, ELK3 (Homo sapiens, UniProt P41970 1-407)
T6 sequence: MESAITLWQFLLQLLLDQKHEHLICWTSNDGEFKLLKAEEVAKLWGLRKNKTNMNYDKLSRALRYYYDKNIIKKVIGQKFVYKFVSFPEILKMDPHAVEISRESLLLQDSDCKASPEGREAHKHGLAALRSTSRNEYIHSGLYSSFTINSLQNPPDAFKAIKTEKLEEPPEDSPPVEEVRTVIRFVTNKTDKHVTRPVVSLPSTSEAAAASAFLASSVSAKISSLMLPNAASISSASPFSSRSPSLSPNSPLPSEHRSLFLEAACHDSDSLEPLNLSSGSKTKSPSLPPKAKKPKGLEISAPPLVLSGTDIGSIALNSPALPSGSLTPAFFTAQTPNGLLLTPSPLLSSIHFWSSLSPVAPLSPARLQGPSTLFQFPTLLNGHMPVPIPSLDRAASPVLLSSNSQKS
Summary of the method: as §1

Row | Sequence | binding signal (FLI1) | binding signal (ELK1) | binding signal (GABPA) | binding signal (ERG) | binding signal (ELF1) | binding signal (EHF) | binding signal (SPI1) | binding signal (SPIB) | binding signal (ELK3)
1 | GCATCC | 1.55 fold enrichment (6-mer frequency, TF over GST control) | 1.67 fold enrichment (6-mer frequency, TF over GST control) | 1.36 fold enrichment (6-mer frequency, TF over GST control) | 1.68 fold enrichment (6-mer frequency, TF over GST control) | 1.44 fold enrichment (6-mer frequency, TF over GST control) | 1.55 fold enrichment (6-mer frequency, TF over GST control) | 1.47 fold enrichment (6-mer frequency, TF over GST control) | 1.6 fold enrichment (6-mer frequency, TF over GST control) | 1.7 fold enrichment (6-mer frequency, TF over GST control)
2 | GCCTAT | 1.18 fold enrichment (6-mer frequency, TF over GST control) | 1.3 fold enrichment (6-mer frequency, TF over GST control) | 1.21 fold enrichment (6-mer frequency, TF over GST control) | 1.23 fold enrichment (6-mer frequency, TF over GST control) | 1.39 fold enrichment (6-mer frequency, TF over GST control) | 1.17 fold enrichment (6-mer frequency, TF over GST control) | 1.13 fold enrichment (6-mer frequency, TF over GST control) | 1.21 fold enrichment (6-mer frequency, TF over GST control) | 1.27 fold enrichment (6-mer frequency, TF over GST control)
3 | CGGCTA | 1.16 fold enrichment (6-mer frequency, TF over GST control) | 1.14 fold enrichment (6-mer frequency, TF over GST control) | 1.1 fold enrichment (6-mer frequency, TF over GST control) | 1.1 fold enrichment (6-mer frequency, TF over GST control) | 1.15 fold enrichment (6-mer frequency, TF over GST control) | 1.13 fold enrichment (6-mer frequency, TF over GST control) | 1.16 fold enrichment (6-mer frequency, TF over GST control) | 1.21 fold enrichment (6-mer frequency, TF over GST control) | 1.02 fold enrichment (6-mer frequency, TF over GST control)
4 | GAAGTT | 1.76 fold enrichment (6-mer frequency, TF over GST control) | 1.66 fold enrichment (6-mer frequency, TF over GST control) | 1.63 fold enrichment (6-mer frequency, TF over GST control) | 1.77 fold enrichment (6-mer frequency, TF over GST control) | 1.61 fold enrichment (6-mer frequency, TF over GST control) | 1.72 fold enrichment (6-mer frequency, TF over GST control) | 2.02 fold enrichment (6-mer frequency, TF over GST control) | 1.72 fold enrichment (6-mer frequency, TF over GST control) | 1.62 fold enrichment (6-mer frequency, TF over GST control)
5 | TTCACA | 1.27 fold enrichment (6-mer frequency, TF over GST control) | 1.17 fold enrichment (6-mer frequency, TF over GST control) | 1.23 fold enrichment (6-mer frequency, TF over GST control) | 1.18 fold enrichment (6-mer frequency, TF over GST control) | 1.16 fold enrichment (6-mer frequency, TF over GST control) | 1.2 fold enrichment (6-mer frequency, TF over GST control) | 1.08 fold enrichment (6-mer frequency, TF over GST control) | 1.25 fold enrichment (6-mer frequency, TF over GST control) | 1.26 fold enrichment (6-mer frequency, TF over GST control)
6 | ACCATA | 1.2 fold enrichment (6-mer frequency, TF over GST control) | 1.16 fold enrichment (6-mer frequency, TF over GST control) | 1.12 fold enrichment (6-mer frequency, TF over GST control) | 1.19 fold enrichment (6-mer frequency, TF over GST control) | 1.16 fold enrichment (6-mer frequency, TF over GST control) | 1.12 fold enrichment (6-mer frequency, TF over GST control) | 1.13 fold enrichment (6-mer frequency, TF over GST control) | 1.19 fold enrichment (6-mer frequency, TF over GST control) | 1.22 fold enrichment (6-mer frequency, TF over GST control)
7 | CGACTT | 1.84 fold enrichment (6-mer frequency, TF over GST control) | 1.85 fold enrichment (6-mer frequency, TF over GST control) | 1.58 fold enrichment (6-mer frequency, TF over GST control) | 1.84 fold enrichment (6-mer frequency, TF over GST control) | 1.69 fold enrichment (6-mer frequency, TF over GST control) | 1.8 fold enrichment (6-mer frequency, TF over GST control) | 1.9 fold enrichment (6-mer frequency, TF over GST control) | 1.79 fold enrichment (6-mer frequency, TF over GST control) | 1.94 fold enrichment (6-mer frequency, TF over GST control)
8 | TACGTT | 1.29 fold enrichment (6-mer frequency, TF over GST control) | 1.26 fold enrichment (6-mer frequency, TF over GST control) | 1.4 fold enrichment (6-mer frequency, TF over GST control) | 1.31 fold enrichment (6-mer frequency, TF over GST control) | 1.29 fold enrichment (6-mer frequency, TF over GST control) | 1.24 fold enrichment (6-mer frequency, TF over GST control) | 1.25 fold enrichment (6-mer frequency, TF over GST control) | 1.33 fold enrichment (6-mer frequency, TF over GST control) | 1.35 fold enrichment (6-mer frequency, TF over GST control)
